# Data reported in PMC8769072, “Proteome‐scale mapping of binding sites in the unstructured regions of the human proteome” (Molecular Systems Biology, 2022).
# B1: NCOR1, O75376 (peptide)
# chain: HEISLKRSYESVEGNI
# B2: RNF146, Q9NTX7 (peptide)
# chain: LEDSFAHLQLSGDNTA
# B3: PCDHGC5, Q9Y5F6 (peptide)
# chain: DFTFLRPLSVQQPTAL
# B4: JAK2, O60674 (peptide)
# chain: YELLTENDMLPNMRIG
# B5: FAM90A22P, A8MWA6 (peptide)
# chain: VHTTSKRPRLDPVLAD
# B6: ZNF487, B1APH4 (peptide)
# chain: EWQHLDSAQRTPYRDM
# B7: NRK, Q7Z2Y5 (peptide)
# chain: GLKRPASQDFEYLQEE
# B8: ATG13, O75143 (peptide)
# chain: HDDFVMIDFKPAFSKD
# B9: RIC1, Q4ADV7 (peptide)
# chain: DLTESSSMVDGDWTMV
# B10: CFAP36, Q96G28 (peptide)
# chain: VLPDALTDGSDVVSDL
# B11: TRIM59, Q8IWR1 (peptide)
# chain: TDTHWTDLTHLIEKLK
# B12: TALDO1, P37837 (peptide)
# chain: MSSSPVKRQRMESALD
# B13: CACTIN, Q8WUQ7 (peptide)
# chain: WRDMTTITEDEISKLR
# B14: SP1, P08047 (peptide)
# chain: ANGWQIISSSSGATPT
# B15: HIPK3, Q9H422 (peptide)
# chain: VLASMKNTYEVLDFLG
# B16: HJURP, Q8NCD3 (peptide)
# chain: DHQFPAKRPRLSEPQG
# B17: MTA1, Q13330 (peptide)
# chain: SPTILGKRSYEQHNGV
# B18: BCL9, O00512 (peptide)
# chain: GPDSFTVLGNSMPSVF
# B19: ANKRD54, Q6NXT1 (peptide)
# chain: QVDEVTDLLASFTSLS
# B20: MLX, Q9UH92 (peptide)
# chain: AIKRGYDDLQTIVPTA
# B21: MKL2, Q9ULH7 (peptide)
# chain: ELKRKLEQEQKLVEVL
# B22: PAK1, Q13153 (peptide)
# chain: FDAVTGEFTGMPEQWA
# B23: TMEM132C, Q8N3T6 (peptide)
# chain: WVWLGNEAELLESMGD
# B24: HNRNPC, P07910 (peptide)
# chain: AGVKRSAAEMYGSVTE
# B25: KCNT1, Q5JUK3 (peptide)
# chain: RGGGSVGSDVGQRLPV
# B26: C6orf132, Q5T0Z8 (peptide)
# chain: TDELLRHPVTGEVVER
# B27: AKAP13, Q12802 (peptide)
# chain: WATIEPAPDAASLLAS
# B28: ZNF471, Q9BX82 (peptide)
# chain: GKRPYEAIEAGKAFRY
# B29: ABCC6, O95255 (peptide)
# chain: WTDLENSIVSVERMQD
# Chain of KEAP1 321-609, Q14145 (Q14145 321-609): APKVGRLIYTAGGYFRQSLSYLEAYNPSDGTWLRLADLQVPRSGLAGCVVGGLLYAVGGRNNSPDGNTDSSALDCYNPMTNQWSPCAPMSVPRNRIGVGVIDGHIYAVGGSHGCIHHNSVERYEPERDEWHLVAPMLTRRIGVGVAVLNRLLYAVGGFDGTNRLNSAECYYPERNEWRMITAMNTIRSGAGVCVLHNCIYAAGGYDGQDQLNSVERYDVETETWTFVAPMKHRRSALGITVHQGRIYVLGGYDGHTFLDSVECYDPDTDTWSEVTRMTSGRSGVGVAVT
# Chain of KPNA4 68-487, O00629 (O00629 68-487): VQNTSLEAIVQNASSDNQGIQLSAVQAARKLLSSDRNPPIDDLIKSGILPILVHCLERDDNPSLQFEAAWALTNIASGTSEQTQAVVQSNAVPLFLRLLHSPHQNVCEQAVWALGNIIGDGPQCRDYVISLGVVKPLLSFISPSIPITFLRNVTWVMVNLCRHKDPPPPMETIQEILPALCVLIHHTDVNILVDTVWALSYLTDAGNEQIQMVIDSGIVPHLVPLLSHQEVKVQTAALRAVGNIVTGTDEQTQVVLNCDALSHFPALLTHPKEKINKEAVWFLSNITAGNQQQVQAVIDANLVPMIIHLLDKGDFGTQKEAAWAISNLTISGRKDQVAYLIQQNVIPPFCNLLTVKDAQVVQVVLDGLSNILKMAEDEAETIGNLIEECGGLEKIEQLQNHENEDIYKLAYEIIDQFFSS
binder,measurement,setting,value
B1,selected by phage display,"KPNA4 68-487, O00629",confidence 3 (active)
B2,selected by phage display,"MAP1LC3A 2-121, Q9H492",confidence 3 (active)
B3,selected by phage display,"MAP1LC3A 2-121, Q9H492",confidence 3 (active)
B4,selected by phage display,"MAP1LC3A 2-121, Q9H492",confidence 2 (active)
same,selected by phage display,"MAP1LC3B 2-119, Q9GZQ8",confidence 2 (active)
B5,selected by phage display,"KPNA4 68-487, O00629",confidence 2 (active)
B6,selected by phage display,"MAP1LC3A 2-121, Q9H492",confidence 2 (active)
B7,selected by phage display,"KPNA4 68-487, O00629",confidence 2 (active)
B8,selected by phage display,"MAP1LC3A 2-121, Q9H492",confidence 3 (active)
B9,selected by phage display,"MAP1LC3A 2-121, Q9H492",confidence 4 (active)
same,selected by phage display,"MAP1LC3B 2-119, Q9GZQ8",confidence 4 (active)
B10,selected by phage display,"KEAP1 321-609, Q14145",confidence 2 (active)
B11,selected by phage display,"MAP1LC3A 2-121, Q9H492",confidence 3 (active)
B12,selected by phage display,"KPNA4 68-487, O00629",confidence 3 (active)
B13,selected by phage display,"MAP1LC3A 2-121, Q9H492",confidence 2 (active)
B14,selected by phage display,"MAP1LC3A 2-121, Q9H492",confidence 4 (active)
B15,selected by phage display,"MAP1LC3A 2-121, Q9H492",confidence 2 (active)
B16,selected by phage display,"KPNA4 68-487, O00629",confidence 2 (active)
B17,selected by phage display,"KPNA4 68-487, O00629",confidence 2 (active)
B18,selected by phage display,"MAP1LC3A 2-121, Q9H492",confidence 4 (active)
same,selected by phage display,"MAP1LC3B 2-119, Q9GZQ8",confidence 3 (active)
B19,selected by phage display,"MAP1LC3A 2-121, Q9H492",confidence 3 (active)
B20,selected by phage display,"KPNA4 68-487, O00629",confidence 2 (active)
B21,selected by phage display,"KPNA4 68-487, O00629",confidence 3 (active)
B22,selected by phage display,"KEAP1 321-609, Q14145",confidence 3 (active)
B23,selected by phage display,"MAP1LC3A 2-121, Q9H492",confidence 4 (active)
same,selected by phage display,"MAP1LC3B 2-119, Q9GZQ8",confidence 3 (active)
B24,selected by phage display,"KPNA4 68-487, O00629",confidence 3 (active)
B25,selected by phage display,"MAP1LC3A 2-121, Q9H492",confidence 2 (active)
B26,selected by phage display,"KEAP1 321-609, Q14145",confidence 4 (active)
B27,selected by phage display,"MAP1LC3A 2-121, Q9H492",confidence 3 (active)
B28,selected by phage display,"KPNA4 68-487, O00629",confidence 2 (active)
B29,selected by phage display,"MAP1LC3A 2-121, Q9H492",confidence 3 (active)
same,selected by phage display,"MAP1LC3B 2-119, Q9GZQ8",confidence 2 (active)
